Sampled rows, rich in hits. Any-hit rate of the full collection: about 4.9%.
Calb FLC: affects C. albicans growth with fluconazole | C. albicans CaCi-2 (fluconazole-resistant clinical isolate) + fluconazole, Alamar Blue growth, 48 h | growth inhibition, % (no concentration beside the values) | hit rate 0.57% among 300,000 | AID 1979;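 active = growth inhibition above about 58% in most replicates, limit read from the data, passing the limit was not always enough; inconclusive = exactly half the replicates above a set limit; inactive = most replicates below a set limit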;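 note: all wells also contain fluconazole at 8 µg/ml as a sub-toxic cotreatment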
PP5 primary: blocks human protein phosphatase 5 activity; hit rate 0.18% among 320,000; inhibition, % at 6.7 µM; AID 1987; purified PP5c, OMFP substrate fluorescence;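 active = inhibition above the campaign's mean inhibition across all tested compounds plus 3 SD, cut at about 9.5% in these data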
Target sequence (P53041 whole entry, looked up): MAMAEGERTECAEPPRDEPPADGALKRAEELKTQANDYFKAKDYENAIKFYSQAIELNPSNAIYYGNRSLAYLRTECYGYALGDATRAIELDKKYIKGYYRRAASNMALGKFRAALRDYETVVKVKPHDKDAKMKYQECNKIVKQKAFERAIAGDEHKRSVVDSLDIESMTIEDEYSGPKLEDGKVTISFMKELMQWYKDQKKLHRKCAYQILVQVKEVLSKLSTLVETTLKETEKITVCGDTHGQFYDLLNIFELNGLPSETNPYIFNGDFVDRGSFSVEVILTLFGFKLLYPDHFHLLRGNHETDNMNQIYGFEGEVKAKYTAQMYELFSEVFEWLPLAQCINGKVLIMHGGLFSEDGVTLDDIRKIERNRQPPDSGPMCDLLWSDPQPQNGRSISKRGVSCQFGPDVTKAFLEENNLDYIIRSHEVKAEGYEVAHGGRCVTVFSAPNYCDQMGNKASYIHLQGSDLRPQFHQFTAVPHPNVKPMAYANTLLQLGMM
PP1 counter: PP1-alpha (human) inhibition in PP5 counter-screen | P62136 | purified PP1alpha, OMFP fluorescence | inhibition, % at 6.7 µM | hit rate 0.9% among 320,000 | AID 2235;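 active = inhibition above the mean inhibition of all tested compounds plus 3 SD, computed separately for each screening campaign, cut at about 15% in these data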
Beta apoptosis: blocks beta cell apoptosis | INS-1E cytokine-induced death, ATP luminescence, 48 h; percent of positive-control rescue, neutral wells zero | protection from apoptosis, % (no concentration beside the values) | hit rate 0.8% among 300,000;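 active = Every replicate reaches about 75%, or at least half do and their mean reaches it too, limit read from the data; inconclusive = At least half of replicates reach the limit but their mean does not; inactive = Under half of replicates reach the limit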;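 note: higher means more ATP so stronger rescue from cytokine killing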
Mdm2 MdmX PPI: human Mdm2/MdmX binding inhibition; inhibition, % at 8 µM; hit rate 3% among 330,000; SaOS-2 split-luciferase Mdm2/MdmX complementation, luminescence; AID 485346; O15151+Q00987;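 active = inhibition of at least 50% at 8 µM in the primary screen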
CSC inhib: cancer stem cell inhibition; cancer stem cell-like cells viability, luminescence; inhibition, % at 7.5 µM; hit rate 1.1% among 300,000; AID 2717; in the data active = inhibition above about 75%; inconclusive = no clear call, values can overlap the other calls; tested in HMLE shEcad cells
PP1 inh confirm: confirmation of human PP1 phosphatase inhibitors; shares compounds with PP1 counter; hit rate 52% among 1,900; AID 2358; inhibition, % at 6.7 µM; purified PP1alpha, OMFP substrate fluorescence;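 active = mean PP1 inhibition above a set limit taken from the earlier primary screen, cut at about 15% in these data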
PP5 inh counter: counter-screen for PP1 inhibitors: human PP5 phosphatase inhibition; shares compounds with PP1 counter; inhibition, % at 6.7 µM; purified PP5c, OMFP fluorescence; hit rate 4% among 1,900; AID 2360;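 active = mean PP5 inhibition over triplicate wells above about 9.5% taken from the earlier PP1 screen, limit read from the data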
Mdm2-MdmX conf: confirmation of human Mdm2/MdmX interaction inhibitors; inhibition, % at 8 µM; hit rate 55% among 10,000; shares compounds with Mdm2 MdmX PPI; AID 489028; Mdm2-MdmX binding, luminescent assay; in the data active = inhibition above about 40%
Full FLuc ctr: inhibits full-length luciferase, flagging false Mdm2/MdmX hits. AID 504607. hit rate 77% among 6,200. inhibition, % at 8 µM. shares compounds with Mdm2 MdmX PPI. SaOS-2 full-length luciferase counterscreen, luminescence;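 active = mean inhibition at 8 µM reaching about 37%, which flags the compound as non-specific, limit read from the data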;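 note: p53-null SaOS-2 cells with luciferase driven by a doxycycline-inducible promoter; compound on cells about two nights before reading with doxycycline added after day one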
A number is an active result; – = inactive; ? = inconclusive; · = no result shown.

SMILES	Calb FLC	PP5 primary	PP1 counter	Beta apoptosis	Mdm2 MdmX PPI	CSC inhib	Mdm2-MdmX conf	Full FLuc ctr	others
N=C1/C(=C/c2ccc(-c3cccc(C(=O)O)c3)o2)C(=O)N=C2SC=C(c3ccccc3)N12	–	–	72	–	–	–	·	·	PP1 inh confirm=44;PP5 inh counter=–
O=C(CN1C(=O)/C(=C\c2cccc(Cl)c2)Oc2ccccc21)N1CCN(c2ccccn2)CC1	–	–	–	–	65	–	–	·
Cc1cccc2c1Sc1ccc(Cl)cc1CC2N1CCNCC1 (stereo not drawn)	–	–	19	·	100	102	–	46	PP1 inh confirm=–;PP5 inh counter=–
C=CCN(c1ccccc1)S(=O)(=O)c1cccc(C(=O)NC2CCN(Cc3ccccc3)CC2)c1	–	–	–	–	60	–	–	·
COc1cccc(/C=N/Nc2ccc([N+](=O)[O-])cn2)c1O	97	–	34	119	93	123	91	53	PP1 inh confirm=24;PP5 inh counter=–
Cc1ccc(Oc2nnc(-c3cccs3)c3ccccc23)cc1	–	–	–	–	–	·	·	·
COc1ccc(-c2ccc3c(c2)S(=O)(=O)c2cccc(C(=O)NCc4ccccc4Cl)c2C3=O)cc1OC	·	–	–	–	–	–	·	·
CCCNC(=O)COC(=O)c1ccccc1C(=O)c1ccc(Cl)c([N+](=O)[O-])c1	–	–	–	–	98	–	88	52
CN(CC(=O)Nc1cccc(F)c1)C(=O)c1ccncc1	–	–	–	–	–	–	·	·
CC1(C)C=Cc2c(c3c(c4c(=O)c(-c5ccc(O)cc5)coc24)OC(C)(C)CC3)O1	–	–	–	–	75	100	–	·
CCc1ccc(NC(=O)Cn2c(=O)c3cccn3c3ccccc32)cc1	–	–	22	–	66	–	61	55	PP1 inh confirm=18;PP5 inh counter=–
O=C(Nc1ccc(Cl)c(Cl)c1)Nc1ccc(N2CCCC2)c(S(=O)(=O)Nc2ccccc2Cl)c1	–	–	18	–	93	–	95	–	PP1 inh confirm=–;PP5 inh counter=–
Cc1ccc(-n2c(N)c(C(=O)Nc3c(C)n(C)n(-c4ccccc4)c3=O)c3nc4ccccc4nc32)cc1C	–	–	–	–	51	–	–	·
O=C1CC(N2CCN(c3ccccc3)CC2)C(=O)N1c1cccc(Cl)c1 (stereo not drawn)	–	–	–	–	–	–	·	·
Cc1cccc(-c2nc3c(c(SCC(=O)N4CCOCC4)n2)COC(C)(C)C3)c1	–	–	–	–	–	–	·	·
O=C(Nc1nnc(-c2ccc3c(c2)CCCC3)o1)c1ccccc1	88	–	23	–	57	92	66	47	PP1 inh confirm=28;PP5 inh counter=–
Cn1c(Cn2nnc3ccccc32)nnc1SCC(=O)Nc1nccs1	–	–	–	–	–	–	·	·
CC(=O)Nc1cccc(NC(=O)CSc2nnnn2Cc2ccccc2)c1	–	–	–	–	–	–	·	·
CC(c1ccccc1)n1c(-c2cccs2)nc2c(c(=O)c3ccccc3n2C)c1=O (stereo not drawn)	–	–	–	–	–	–	·	·
Cc1cccc(Nc2nc(N)nc(CCl)n2)c1	–	–	–	–	68.1	–	63.9	61.0
COC(=O)/C(=N/Nc1ccccc1OC)N1CCCc2ccccc21	–	–	–	–	–	–	·	·
CCC(NC(=O)Nc1nnc(C(F)(F)F)s1)(C(F)(F)F)C(F)(F)F	?	–	–	124.1	91.2	–	90.2	–
CCc1nnc(NS(=O)(=O)c2ccc(NCc3cc(Cl)cc(Cl)c3O)cc2)s1	–	–	–	–	–	–	·	·
CC1=NOC(=O)/C1=C/c1ccc(-c2ccc(Cl)cc2)o1	·	–	18	–	100	–	48	–	PP1 inh confirm=49;PP5 inh counter=–
COc1cnc(-c2ccccn2)nc1Oc1ccc(Cl)c2ccccc12	–	–	50	97	52	–	–	·	PP1 inh confirm=43;PP5 inh counter=–
SMILES	Calb FLC	PP5 primary	PP1 counter	Beta apoptosis	Mdm2 MdmX PPI	CSC inhib	Mdm2-MdmX conf	Full FLuc ctr	others
COc1ccc(N=C2NN=C(c3c(C)[nH]c4ccccc34)CS2)cc1	–	–	–	–	54	101	–	·
COc1ccc([N+](=O)[O-])cc1NC(=S)NC(C)=O	–	–	–	–	–	–	·	·
O=C(NCCCN1CCCC1=O)c1cccc(S(=O)(=O)N2CCCCC2)c1	·	–	–	–	–	–	·	·
Cc1ccc2ccc[n+](Cc3ccccc3)c2c1	–	–	–	–	–	–	·	·
O=C1c2ccccc2C(=O)N1CCCCN(C(=O)c1cc2ccccc2oc1=O)c1ccc(F)cc1F	–	–	–	–	–	–	·	·
CC[C@]1(c2ccccc2C)ON(c2ccccc2C(F)(F)F)C1=O	·	–	–	–	–	–	·	·
O=C(Nc1ccc(F)cc1)Nc1ccc(N2CCCC2)c(S(=O)(=O)Nc2ccccc2Cl)c1	–	–	24	–	91	–	66	–	PP1 inh confirm=–;PP5 inh counter=–
CCN(C(=O)Cc1c(C(=O)O)n(C)c2ccccc12)c1cccc(C)c1	–	–	–	–	–	–	·	·
Cc1c(F)cccc1NS(=O)(=O)c1ccc(OCCNS(C)(=O)=O)cc1	–	–	–	–	–	–	·	·
CCN1C(=O)[C@@H]2[C@@H](c3ccc(-c4ccc(Cl)c(Cl)c4)cc3)N3CCCC[C@@]3(C(=O)OC)[C@@H]2C1=O	–	–	–	–	–	–	·	·
O=C(Nc1cccc([N+](=O)[O-])c1)c1cc2ccccc2cc1O	–	–	23	100	93	89	75	–	PP1 inh confirm=19;PP5 inh counter=–
Cc1nn2c(N3CCN(C)CC3)cc(C(C)(C)C)nc2c1-c1ccccc1	–	–	–	–	58	–	41	76
CCOC(=O)Oc1c(OC)cc(C(=O)O[C@@H]2C[C@@H]3CN4CCc5c([nH]c6cc(OC)ccc56)[C@H]4C[C@@H]3[C@H](C(=O)OC)[C@H]2OC)cc1OC	·	–	20	–	88	–	58	49	PP1 inh confirm=–;PP5 inh counter=–
Cc1ccc(C)c(OCC(=O)NNC(=O)CCN2CCN(c3ccccc3)CC2)c1	·	–	–	–	–	–	·	·
O=C(Cn1ccc([N+](=O)[O-])n1)Nc1ccccn1	–	–	–	–	–	·	·	·
COc1cccc(NC(=O)CN(C)C(=O)c2ccccc2OCC(=O)Nc2cccc(C(F)(F)F)c2)c1	–	–	–	–	–	–	·	·
COc1cc(/C=C2\SC(N)=NC2=O)ccc1OCC(=O)Nc1ccc(C)cc1	–	–	21	–	57	–	–	·	PP1 inh confirm=18;PP5 inh counter=–
Cc1cccc(NC(=O)CN2CCN(C(=O)c3oc4c(Cl)cccc4c3C)CC2)c1C	·	–	–	–	–	–	·	·
COc1ccc(S(=O)(=O)N2CCC(C(=O)NCc3cccc(OC)c3)CC2)cc1	–	–	–	–	–	–	·	·
CC(=O)N=c1n(C)c2ccccc2n1CCOc1ccccc1	–	–	–	·	–	–	·	·
COC(=O)c1ccc2nc(C)cc(Nc3ccc(N(C)C)cc3)c2c1	–	–	–	–	–	–	·	·
